Among the data in PubChem BioAssay AID648 (SRMLSC, 2007) are viability values, retold here.

In all, about 86,000 compounds went through this assay and about 920 (1.1%) were called active. For the sample, actives were picked, then their nearest neighbours and some compounds at random. Values without a mark were called inactive.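 How the source made its calls: active means viability at or below 30%; inactive means viability above 30%.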

A short description of the experiment: endothelial cell growth inhibition – HUVEC, 384-well, primary screen (AID 648).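 Further: 100% = median luminescence of DMSO-only cell control wells on each plate.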 The settings on record: HUVEC proliferation, CellTiter-Glo luminescence, 72 h; hits give low values; screened at 10 µM (by protocol).
Take `CCN(c1ccccc1)S(=O)(=O)c1ccc(C(=O)Nc2nccs2)cc1`: the viability (usually a read-out of living cells in per cent, often relative to untreated cells) was 104%.
As for `CCOc1ccc(Nc2oc(Cc3ccccc3)nc2C#N)cc1`, the viability was 104%.
Consider `c1ccc2c(c1)C(=NC1CCCCC1)NC2=NC1CCCCC1`, for which the viability is 26.7% (active).
For the molecule `CC(C)c1ccc(OCC(O)Cn2cnc3ccccc32)cc1` (centres undefined), the viability is 84.8%.
Turning to `O=C(COc1ccc(S(=O)(=O)NCc2ccccc2)cc1)N1CCOCC1`, the viability was 98.2%.
In the case of `COc1cccc(-c2nnc(NC(=O)c3ccc(S(=O)(=O)N(CC(C)C)CC(C)C)cc3)o2)c1`, the viability was 23.6% (active).
As to `Oc1c(CN2CCN(c3ccc(F)cc3)CC2)cc(Cl)c2cccnc12`, the viability was 5.81% (active).
For the molecule `CCC(=O)Nc1sc(C(=O)N2CCCCC2)c(C)c1C#N`, the viability was 98.7%.
Consider `COc1ccc(-c2nnco2)cc1OC`, for which the viability is 102%.
As to `Cc1ccc(CNC(=O)C2CCCN2C(=O)NCc2ccccc2)cc1` (centres undefined), the viability was 102%.
As to `COCCNc1nc(-n2nc(C)cc2C)nc2sc3c(c12)CCCC3`, the viability is 78%.
For the molecule `COc1ccc(Cl)cc1C(=O)NCC#N`, the viability was 91.6%.
For the molecule `COC(=O)c1sc(=S)n(-c2ccc(Cl)cc2)c1C`, the viability is 90%.
In the case of `COc1ccc(-c2nnc(SCc3cccnc3)o2)cc1`, the viability is 104%.
As for `Cc1cccc(NC(=O)N(Cc2cc3cc(C)cc(C)c3[nH]c2=O)CC2COCCO2)c1` (centres undefined), the viability is 77.6%.
As to `CCCCc1nnc(NC(=O)CS(=O)(=O)Cc2ccccc2)s1`, the viability is 107%.
`CCC1(CC)Cc2ccccc2-c2nc3ccccc3c(=O)n21`: the viability was 102%.
On to `Cc1cccc2nc(CSc3nc4[nH]ncc4c(=O)n3-c3cccc(Cl)c3)cc(=O)n12`, for which the viability was 76.9%.
Turning to `CC(C)(O)C(=O)NN(C(=O)c1ccccc1)c1cccc(Br)c1`, the viability was 109%.
`N/C(=N\OC(=O)Nc1ccc(Cl)c(Cl)c1)c1ncc(C(F)(F)F)cc1Cl`: the viability is 60.3%.
In the case of `CCSc1nc(-c2ccc(OC)cc2)cc(-c2ccc(OC)cc2)c1C#N` it was 100%; in that of `CCCn1c(=O)c2ccccc2n2c(SCC(=O)/C(C#N)=C(\C)N)nnc12`, 83.6%; in that of `CCc1cc(=O)oc2cc(OCC(=O)N3CCCc4ccccc43)ccc12`, 80.5%.
`Cc1nc(-c2ccc(NC(=O)c3cccs3)cc2)cs1`: the viability was 89.5%.
To `C=C(C)COc1ccc(-c2n[nH]c(C)c2-c2ccccc2OC)c(O)c1` belongs 23.9% (active).
Regarding `COC(=O)c1[nH]c2ccc(Br)cc2c1NC(=O)Oc1ccccc1`, the viability was 86.1%.
On to `Cc1nc2c(-c3ccccc3)c(C)[nH]n2c(=O)c1Cl`, for which the viability is 12% (active).
Turning to `COc1ccc([N+](=O)[O-])cc1C1NN=C(c2cccc3ccccc23)S1` (centres undefined), the viability is 81.9%.
`Cc1ccc(C(=O)NCC2CCCO2)o1` (centres undefined): the viability is 106%.
